Experimental data from PubChem BioAssay (NCATS).
Records with an inconclusive call do not appear. Unless noted, calls come from the whole dose curve; as a rule, active = well fitted curve in either direction with a large enough effect (not every such curve was filed as active); inconclusive = small, poorly fitted or top-dose-only effect, or another doubt; inactive = flat fitted curve, though single readings scatter.

Tests used:
[1] = AP1 Signaling Pathway (AID 357); settings: ME-180 AP-1-bla reporter, EGF-induced, beta-lactamase ratio, 5 h; at 17.2 µM (top of the series) unless noted;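 note: ME-180 reporter cells stimulated with EGF at its EC50 level; % is set by controls: 0 for no effect and ±100 for the full control effect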
How it was run: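 AP-1-bla ME-180 cells, Opti-MEM + 0.5% dialyzed FBS, plated overnight 37 °C. Cpd titration + EC50 EGF, 5 h 37 °C. CCF4 2.5 h RT; ex 405, em 460/530 ratio → %activity, AC50.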

[2] = NFAT Signaling Pathway (AID 444); settings: Jurkat NFAT-bla M1, carbachol, beta-lactamase ratio, 5 h; at 17.2 µM (top of the series) unless noted;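 note: carbachol stimulus at about its EC50 of 1 µM final; % is set by controls: 0 for no effect and ±100 for the full control effect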
How it was run: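 Jurkat cells carrying an NFAT-driven β-lactamase reporter and co-transfected muscarinic M1 receptor were treated with compound plus carbachol (1 uM final, an EC50 level) for 5 h at 37 °C. CCF4 loading followed for 1 h at RT; 460/530 nm ratio gave %activity.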

[3] = Stat Signaling Pathway (AID 446); settings: ME-180 (cervical carcinoma) SIE beta-lactamase reporter, IL-6 stimulated, 5 h; at 17.2 µM (top of the series) unless noted;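 note: ME-180 cervical cancer cells given 40 pM IL-6 alongside compound; SIE-controlled beta-lactamase reporter measured as 460/530 nm FRET emission ratio; % is set by controls: 0 for no effect and ±100 for the full control effect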
How it was run: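 Normalization used AC90 stimulation (300 pM IL-6) and AC90 inhibition (125 nM pan-JAK inhibitor at 40 pM IL-6). The underlying signal is SIE-driven beta-lactamase in ME-180 cells after 5 h IL-6 exposure with compound.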

[4] = biological target: Glucocorticoid receptor (Homo sapiens) (UniProt P04150); experiment: GR-GFP Redistribution (AID 450;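 active = compounds whose dose series gives a full or clear partial fitted curve of increased nuclear translocation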; note: potency is the fitted concentration of half-maximal effect); settings: U2OS GR-GFP nuclear translocation, laser cytometry, 2 h; series mostly up to 20.6 µM
Glucocorticoid receptor (Homo sapiens), sequence (P04150 whole entry, looked up): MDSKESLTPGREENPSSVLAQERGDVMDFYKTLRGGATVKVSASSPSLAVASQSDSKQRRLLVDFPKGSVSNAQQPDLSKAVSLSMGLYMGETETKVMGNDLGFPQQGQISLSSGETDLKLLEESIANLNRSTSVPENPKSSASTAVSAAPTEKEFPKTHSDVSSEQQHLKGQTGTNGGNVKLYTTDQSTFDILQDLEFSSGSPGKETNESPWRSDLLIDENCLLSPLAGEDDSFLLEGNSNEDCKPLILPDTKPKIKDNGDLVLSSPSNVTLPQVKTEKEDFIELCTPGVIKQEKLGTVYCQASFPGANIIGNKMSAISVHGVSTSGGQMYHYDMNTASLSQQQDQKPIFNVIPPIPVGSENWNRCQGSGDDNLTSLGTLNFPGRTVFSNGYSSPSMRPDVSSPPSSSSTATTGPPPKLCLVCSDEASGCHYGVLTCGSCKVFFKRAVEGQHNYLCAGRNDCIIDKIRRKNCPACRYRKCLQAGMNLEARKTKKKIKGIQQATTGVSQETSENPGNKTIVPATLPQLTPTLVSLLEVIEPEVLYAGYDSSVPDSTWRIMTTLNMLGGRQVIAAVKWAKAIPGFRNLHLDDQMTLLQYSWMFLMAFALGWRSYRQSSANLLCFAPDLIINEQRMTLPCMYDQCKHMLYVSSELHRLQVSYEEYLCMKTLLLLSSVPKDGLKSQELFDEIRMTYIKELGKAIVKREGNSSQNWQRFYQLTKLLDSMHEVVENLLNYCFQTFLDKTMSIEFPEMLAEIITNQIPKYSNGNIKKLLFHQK

COc1ccc2oc(=O)c(-c3nc(C)cs3)cc2c1
inactive: activity change, negative = inhibition [1] 19.7% | activity change, negative = inhibition [2] -8.83% | activity, negative = inhibition [3] 17.3% | Potency [4] > 20.6 µM

CC1(C)Cc2c(sc3nc(SCC(=O)NCc4ccco4)n(-c4ccccc4)c(=O)c23)CS1
inactive: activity change, negative = inhibition [1] -19.4% | activity change, negative = inhibition [2] -13.9% | activity, negative = inhibition [3] -26.5% | Potency [4] > 20.6 µM

CCc1nc2n[nH]c(N)c2c2c1CCCC2
inactive: activity change, negative = inhibition [1] -12.2% | activity change, negative = inhibition [2] 1.69% | activity, negative = inhibition [3] -2.34% | Potency [4] > 20.6 µM

Cc1cc(/C=N/n2cnnc2)c(C)n1-c1ccc2c(c1)OCO2
inactive: activity change, negative = inhibition [1] 9.26% | activity change, negative = inhibition [2] -13% | activity, negative = inhibition [3] -0.639% | Potency [4] > 20.6 µM

c1ccc(CN2CCN(c3nc(-c4ccccn4)nc4ccccc34)CC2)cc1
inactive: activity change, negative = inhibition [1] 14.9% | activity change, negative = inhibition [2] -29% | activity, negative = inhibition [3] 6.73% | Potency [4] > 20.6 µM

COc1cccc(C2C(C(=O)c3sc(C)nc3C)=C(O)C(=O)N2CCN2CCOCC2)c1OC (configuration not stated)
inactive: activity change, negative = inhibition [1] 3.76% | activity change, negative = inhibition [2] 12.8% | activity, negative = inhibition [3] 7.97% | Potency [4] > 20.6 µM

CC1(C)Cc2c(c(-c3ccccc3)[nH]c(=O)c2C#N)CS1
inactive: activity change, negative = inhibition [1] -0.182% | activity change, negative = inhibition [2] 2.27% | activity, negative = inhibition [3] -8.62% | Potency [4] > 20.6 µM

O=C1C(=O)N(CCCn2ccnc2)C(c2ccccn2)/C1=C(/O)c1ccccc1 (configuration not stated)
inactive: activity change, negative = inhibition [1] 15.8% | activity change, negative = inhibition [2] 6.66% | activity, negative = inhibition [3] -2.92% | Potency [4] > 20.6 µM

O=C(Oc1ccccc1)c1c(Cl)cccc1P(=O)(O)O
inactive: activity change, negative = inhibition [1] 7.32% | activity change, negative = inhibition [2] 2.02% | activity, negative = inhibition [3] 5.05% | Potency [4] > 20.6 µM

COC(=O)CSc1nc(C)c(C(C)=O)cc1C#N
inactive: activity change, negative = inhibition [1] 4.99% | activity change, negative = inhibition [2] -0.342% | activity, negative = inhibition [3] 7.71% | Potency [4] > 20.6 µM

CC1(C)Cc2c(sc3nc4n(c(=O)c23)CCC4)CO1
inactive: activity change, negative = inhibition [1] -2.8% | activity change, negative = inhibition [2] 2.28% | activity, negative = inhibition [3] -2.43% | Potency [4] > 20.6 µM

COc1cccc(C2/C(=C(/O)c3cnn(-c4ccccc4)c3C)C(=O)C(=O)N2CCN(C)C)c1 (configuration not stated)
inactive: activity change, negative = inhibition [1] 3.35% | activity change, negative = inhibition [2] -7.78% | activity, negative = inhibition [3] -11.2% | Potency [4] > 20.6 µM

Cn1cc(Cl)nc1C(O)c1ccccc1 (configuration not stated)
inactive: activity change, negative = inhibition [1] 2.37% | activity change, negative = inhibition [2] -2.26% | activity, negative = inhibition [3] 6.92% | Potency [4] > 20.6 µM

CC(C)CCOc1ccc(Cl)cc1CN1CCOCC1
inactive: activity change, negative = inhibition [1] 26.6% | activity change, negative = inhibition [2] 5.23% | activity, negative = inhibition [3] 9.43% | Potency [4] > 20.6 µM

CCOc1cc(C2Nc3ccccc3C(=O)N2c2ccccc2OC)ccc1O (configuration not stated)
inactive: activity change, negative = inhibition [1] 18.3% | activity change, negative = inhibition [2] 6.73% | activity, negative = inhibition [3] 5.03% | Potency [4] > 20.6 µM

CCN(CC)CCN1C(=O)C(O)=C(C(C)=O)C1c1ccc(OC)c(OC)c1 (configuration not stated)
inactive: activity change, negative = inhibition [1] 1.74% | activity change, negative = inhibition [2] 3.09% | activity, negative = inhibition [3] -2.04% | Potency [4] > 20.6 µM

COCc1[nH]nc2c1C(c1ccnc3ccccc13)C(C#N)=C(N)O2 (configuration not stated)
inactive: activity change, negative = inhibition [1] -7.4% | activity change, negative = inhibition [2] 17.7% | activity, negative = inhibition [3] -1.49% | Potency [4] > 20.6 µM

Nc1nnc(CSCc2ccc(F)cc2)s1
inactive: activity change, negative = inhibition [1] 8.86% | activity change, negative = inhibition [2] -1.8% | activity, negative = inhibition [3] -2.21% | Potency [4] > 20.6 µM
